# Results: PubChem BioAssay AID1259374 (The Scripps Research Institute Molecular Screening Center, 2018)
# In all, about 650,000 compounds went through this assay and about 5,900 (0.91%) were called active. The sample as a whole holds a higher share of actives than the screen did. Unmarked numbers belong to inactive results. Rule as the data show it: active = inhibition above about 50%; inactive = the rest.
# Target: Microphthalmia-associated transcription factor (Homo sapiens) (UniProt O75030)
# Assay: MITF inhibitors, primary screen, biochemical, AlphaScreen, human (AID 1259374);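 also: 0% = vehicle wells with protein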
# Details: AlphaScreen MITF homodimerization, bead proximity signal; at 2.6 µM; active compounds read high
# Chain of Microphthalmia-associated transcription factor (Homo sapiens) (O75030 whole entry, looked up): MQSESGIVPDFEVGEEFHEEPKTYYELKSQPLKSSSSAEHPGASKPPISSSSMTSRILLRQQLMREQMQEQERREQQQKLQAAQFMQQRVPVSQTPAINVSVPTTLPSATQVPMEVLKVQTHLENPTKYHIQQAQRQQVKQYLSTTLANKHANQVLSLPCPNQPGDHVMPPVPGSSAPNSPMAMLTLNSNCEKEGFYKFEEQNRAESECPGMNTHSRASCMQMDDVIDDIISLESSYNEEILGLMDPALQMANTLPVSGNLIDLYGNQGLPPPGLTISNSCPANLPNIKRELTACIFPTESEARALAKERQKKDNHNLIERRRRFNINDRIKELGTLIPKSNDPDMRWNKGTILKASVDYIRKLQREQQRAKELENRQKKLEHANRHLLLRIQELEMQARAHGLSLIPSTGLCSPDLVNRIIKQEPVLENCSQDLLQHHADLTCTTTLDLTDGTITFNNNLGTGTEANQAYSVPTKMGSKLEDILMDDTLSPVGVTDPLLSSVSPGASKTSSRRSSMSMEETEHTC
row,Structure (SMILES),inhibition
1,CCN(CC)CCN1COc2c(cc(Cl)c3cccnc23)C1,102% (active)
2,COc1ccc(-c2nc(N)c3[nH]cnc3n2)cc1,-0.37%
3,CNC(=O)c1ccccc1Nc1cc(Nc2ccc(N3CCOCC3)cc2OC)ncc1F,4.9%
4,Cc1c(Cl)cccc1NC(=O)c1cc(S(=O)(=O)N2CCC(C)CC2)ccc1F,1.77%
5,Cc1cc(Br)ccc1OCCN1CCNCC1,36.3%
6,OCCN1CCN(CC(O)COCCOc2ccc(Cl)cc2)CC1 (stereo unspecified),-9.2%
7,Cc1cc(Cl)c(OCCN2CCOCC2)c(Br)c1,33.1%
8,O=C(O)CCCCC1SCC2NC(=O)NC21O (stereo unspecified),115% (active)
9,CCOC(=O)C1C(=O)C=C(c2ccc(F)cc2)CC1c1cccs1 (stereo unspecified),-5.44%
10,c1ccc(Oc2cccc(OCCCCn3cncn3)c2)cc1,73.8% (active)
11,CNC(=O)c1cc(F)ccc1Nc1cc(Nc2ccc(NC(C)=O)cn2)ncc1C(F)(F)F,1.21%
12,O=C(N/N=C/c1ccncc1)c1cnn(-c2ccccc2)c1C(F)(F)F,-19.6%
13,COc1ccc(CN2CCN(Cc3ccccc3C)CC2)c(OC)c1OC,56.1% (active)
14,Cc1cccc(NC(=O)CNCCN2CCCCC2)c1C,62.5% (active)
15,Cc1cc(NC(=O)CCC(=O)N(CC(=O)NC2CCCC2)c2ccc(F)cc2)no1,-6.06%
16,Cc1nn(C)c(C)c1-c1cc(C(=O)NCCO)ccn1,8.26%
17,N#C/C(=C/c1ccc(-c2ccc(F)cc2)o1)C(=O)N1CCCCC1,-2.65%
18,COc1cc(N2CCOCC2)ccc1Nc1cc(Nc2ccccc2-n2cccn2)c(C(F)(F)F)cn1,57.2% (active)
19,CC(C)(C)c1ccc(OCCCCNCCO)cc1,-8.77%
20,O=C(Cn1nnc2ccccc21)N/N=C/c1c(O)ccc2ccccc12,14.9%
21,COC(=O)c1cccc(NC(=O)c2ccccc2NS(=O)(=O)c2ccc(C)cc2)c1C,-6.07%
22,COc1cc(NC(C)C(=O)Nc2ccc(C(C)=O)cc2)cc(OC)c1 (stereo unspecified),0.12%

row,Structure (SMILES),inhibition
1,COc1ccc(-c2nc(Nc3cc(OC)c(OC)c(OC)c3)c3[nH]cnc3n2)cc1,63.2% (active)
2,CCN1CCN(Cc2c(O)ccc3cc(-c4ccccc4)c(=O)oc23)CC1,2.19%
3,CC(=O)N1CCN(CC(=O)Nc2ccc(C)c(F)c2)CC1,52.6% (active)
4,Clc1ccccc1/C=N/Nc1nccnc1Cl,-4.68%
5,Cc1nnc(NC(=O)CSc2nc(C3CCCCC3)nc3ccccc23)s1,-12.8%
6,COc1cc(-c2cn[nH]c2)ccc1C(=O)NCC(C)c1cccs1 (stereo unspecified),0.52%
7,Cc1ccc(C(=O)N/N=C\c2ccc(-c3ccc(Br)cc3)o2)cn1,8.68%
8,CCNc1nc(OC)cc(OC)n1,-5.7%
9,CCOC(=O)c1cccc(NC(=O)COc2ccccc2Br)c1,8.75%
10,Cc1c2c(c(O)c3c(O)cccc13)C(=O)OC2[C@@H]1C(N(C)C)C(O)=C(C(N)=O)C(=O)[C@H]1O (stereo partly specified),108% (active)
11,OCCN1CCN(C(c2ccc(F)cc2)c2ccc3cccnc3c2O)CC1 (stereo unspecified),50.6% (active)
12,O=C1NC(c2c(F)cccc2Cl)C(C(=O)c2cccs2)C(O)(C(F)(F)F)N1 (stereo unspecified),-3.71%
13,COC(=O)c1cccc(NS(=O)(=O)c2ccc3ccccc3c2)c1C,52.5% (active)
14,Cn1c(=O)oc2cc(S(=O)(=O)N3CCC(C(=O)NCCC4=CCCCC4)CC3)ccc21,-12.8%
15,CC1CN(C(=O)COC(=O)c2cc(O)c(O)c(O)c2)CC(C)O1 (stereo unspecified),54.2% (active)
16,CNC(=O)c1c(NC(=O)C2CCCCC2)sc2c1CCC(C)C2 (stereo unspecified),-7.36%
17,Cc1ccccc1-n1nc2c(c1NC(=O)C(C)Oc1ccccc1)CSC2 (stereo unspecified),10.4%
18,COc1cc(Nc2nc(-c3ccc(OC)c(OC)c3)nc3ccccc23)cc(OC)c1,-23%
19,O=S(=O)(NCC(c1ccc2c(c1)OCO2)N1CCOCC1)c1cccs1 (stereo unspecified),1.27%
20,Cc1ccc(/C=C2/C(=O)N(C)C(=S)N(c3ccccc3)C2=O)s1,23.2%
21,CC1CN(C(=O)COc2ccc(C(C)C)cc2Br)CC(C)O1 (stereo unspecified),-0.26%
22,CN(Cc1cccs1)C(=O)CC1(c2cccc(F)c2)CC(=O)N(C2CCCC2)C1=O (stereo unspecified),7.07%

row,Structure (SMILES),inhibition
1,Clc1cccc(CN2CCN(c3ccccn3)CC2)c1,50.1%
2,Cc1ccc2c(=O)c(CN3CCN(C)CC3)c(C)[nH]c2c1C,10%
3,O=C(CN1CCN(C(=O)Nc2c(F)cccc2F)CC1)c1ccco1,39.7%
4,COc1ccc2c(c1)CC(C(=O)Nc1ccc(-c3cn[nH]c3)cc1OCC(N)=O)CO2 (stereo unspecified),52.7% (active)
5,O=C(c1ccccc1F)N1CCN(c2ccc(-c3cccnc3)nn2)CC1,4.6%
6,COC(=O)c1ccccc1NC(=O)c1cc2c(=O)oc3ccccc3c2s1,-9.64%
7,Nc1cccc(-c2ccc(C(=O)Nc3ccc(N4CCOCC4)cc3)s2)c1,13.4%
8,O=C(Nc1ccc(C(=O)N2CCCCC2)cc1)c1cccc(I)c1,-4.21%
9,O=C(NNC(=O)c1ccccn1)NC12CC3CC(CC(C3)C1)C2,5.98%
10,CC(C)NC(=O)/C=C/c1cccc([N+](=O)[O-])c1,-4.32%
11,Cn1c(N)c(C(=O)CSc2ncnc3nc[nH]c23)c(=O)n(C)c1=O,10.9%
12,CC(=O)NS(=O)(=O)c1ccc(-c2ccc(/C=C3/C(=O)N(CCCO)C(=O)C(C#N)=C3C)o2)cc1,3.37%
13,CC(C)c1c(O)nc(SCC(=O)NC(C)(C)C)[nH]c1=O,9.94%
14,CN(C)c1cccc(Nc2nccc(Nc3ccccc3)n2)c1,-2.6%
15,CCOC(=O)C(C)Oc1cccc2c(=O)n(CC(=O)Nc3ccc(C)c(Cl)c3)ccc12 (stereo unspecified),-3.54%
16,Cc1ccc(/C=C2\N=C(c3cccc(I)c3)OC2=O)cc1,12.7%
17,CCCS(=O)(=O)N1CCN(Cc2cccc(Cl)c2)CC1,54.8% (active)
18,CS(=O)(=O)N(Cc1ccccc1)c1ccccc1C(=O)N1CCCCCC1,-12%
19,CN(C)S(=O)(=O)c1ccc(C(=O)NCc2nnc(SCC(=O)N3N=C(c4cccs4)CC3c3ccc(F)cc3)n2C)cc1 (stereo unspecified),-5.15%
20,COC(=O)C1(C)NC(c2ccccc2OC)C2C(=O)N(c3ccccc3)C(=O)C21 (stereo unspecified),17.7%
21,c1ccc(CN2CCC(Nc3nc(NCc4ccc5c(c4)OCO5)nc4c3ncn4C3CCCCC3)CC2)cc1,16.3%
22,CCS(=O)(=O)N1CCC(N2CCN(c3ccccc3)CC2)CC1,11.4%
